# Experimental data reported in PubChem BioAssay.
# Active and inactive are the calls of the source.
# Tests used:
# [1] = binders of probe aFSTL3 on microarray, primary screen, stem cell growth factor project, biochemical, small-molecule microarray, fluorescence 635/667 (AID 1064); conditions: higher = more signal;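 note: measures binding of the biotinylated anti-FSTL3 antibody to printed compounds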
# [2] = binders from COS7 lysate, DM2A8 probe, primary screen, torsin A project, cell lysate, small-molecule microarray, fluorescence 635/667 (AID 1065); conditions: higher = more signal, COS7 lysate expressing mutant human TOR1A
# [3] = binders of probe aFGF2 on microarray, primary screen, stem cell growth factor project, biochemical, small-molecule microarray, fluorescence 635/667 (AID 1067); conditions: higher = more signal;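 note: measures binding of biotinylated aFGF2 protein to printed compounds on slides; z-score merges feature fluorescence and signal-to-noise across triplicate slides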
# [4] = binders of probe aFGF10 on microarray, primary screen, stem cell growth factor project, biochemical, small-molecule microarray, fluorescence 635/667 (AID 1071); conditions: higher = more signal;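 note: score merges 667 nm spot intensity and signal to noise from triplicate slides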
# [5] = molecular target: Neurogenic locus notch homolog protein 2 (Homo sapiens) (UniProt Q04721); assay: Notch2 binders on small-molecule microarrays, primary screen, biochemical, small-molecule microarray, 635 nm fluorescence, stem cell growth factors (AID 1073); conditions: Notch2 binding, higher = more signal
# [6] = molecular target: Pro-neuregulin-1, membrane-bound isoform (Homo sapiens) (UniProt Q02297); assay: NRG1 binders on small-molecule microarrays, primary screen, psychiatric disease protein project, biochemical, small-molecule microarray, fluorescence 635/667 (AID 1075); conditions: NRG1 binding, 635 nm fluorescence, higher = more signal;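 note: score combines 667 nm spot fluorescence with signal to noise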
# [7] = tested on: Neuregulin-1 EGF-like domain; assay: binders of neuregulin-1 EGF-like domain, primary screen, biochemical, small-molecule microarray, 635 nm fluorescence (AID 1081); conditions: small-molecule microarray binding, higher = more signal;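 note: binding of the protein to compounds printed on small-molecule microarray slides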
# [8] = FRG1 promoter luciferase signal modulators, primary screen, FRG1 inhibition for FSHD, cell-based, C2C12 myotubes, firefly/Renilla luciferase, luminescence (AID 1084); conditions: higher = more signal, called active from +8 up or from −8 down
# [9] = binders of probe aFST on microarray, primary screen, stem cell growth factor project, biochemical, small-molecule microarray, fluorescence 635/667 (AID 1086); conditions: higher = more signal;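 note: score merges 667 nm fluorescence with signal-to-noise of each printed compound spot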
# [10] = binders of probe aHhip on microarray, primary screen, stem cell growth factor project, biochemical, small-molecule microarray, fluorescence 635/667 (AID 1087); conditions: higher = more signal;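 note: score merges spot fluorescence at 667nm with spot signal to noise ratio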
# [11] = tested on: PRMT1 (protein arginine N-methyltransferase 1); assay: PRMT1 binders on small-molecule microarrays, primary screen, biochemical, small-molecule microarray, 635 nm fluorescence (AID 1088); conditions: small-molecule microarray binding, higher = more signal;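 note: binding of Prmt1 protein to compounds spotted on small-molecule microarray slides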
# [12] = yeast growth modulation, basal conditions, primary screen, YJM789 clinical isolate, OD600, 24 h (AID 1089);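 note: growth of clinical yeast isolate S. cerevisiae YJM 789 seeded 1000 cells per well; test concentration not given here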; conditions: S. cerevisiae YJM789 growth, higher = more signal, called active from +8 up or from −8 down
# [13] = fission yeast growth modulation, primary screen, strain 972, OD600, 24 h, no modulator (AID 1090);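 note: basal condition with compound alone and no growth modifier present; test concentration not given here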; conditions: S. pombe 972 growth, higher = more signal, called active from +8 up or from −8 down
# [14] = S. cerevisiae growth modulation with rapamycin, primary screen, strain BY4716, OD600, 96 h (AID 1091); conditions: higher = more signal, called active from +8 up or from −8 down; note: test concentration not given here
# [15] = molecular target: Torsin-1A-interacting protein 2 (Homo sapiens) (UniProt Q8NFQ8); assay: LULL1 binders on small-molecule microarray, primary screen, cell lysate, human LULL1 lysate, 635/667 nm fluorescence (AID 1092); conditions: hLULL1 lysate binding, 635 nm fluorescence, higher = more signal;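 note: probe is lysate of COS7 cells overexpressing human LULL1; score merges per-feature 667 nm fluorescence with signal-to-noise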
# [16] = E. coli growth modulation, two-sided OD650, primary screen, E. coli filamentation project, strain DRC41, 24 h (AID 1093); conditions: OD650, 24 h, higher = more signal, called active from +8 up or from −8 down;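 note: MC1000 strain lacking acrAB efflux and sulA so SOS filamentation is blocked; test concentration not given here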
# [17] = small-molecule microarray binders of probe aLefty2, primary screen, biochemical, biotinylated probe, 635/667 nm fluorescence (AID 1094); conditions: higher = more signal;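 note: score merges spot fluorescence near 667 nm with spot signal-to-noise ratio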
# [18] = tested on: Noggin (protein binding on small-molecule microarray); assay: Noggin binders on small-molecule microarray, primary screen, biochemical, 635/667 nm fluorescence (AID 1095); conditions: 635 nm fluorescence, higher = more signal;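 note: score merges 667 nm feature fluorescence with signal to noise over triplicate slides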
# [19] = molecular target: Neurogenic locus notch homolog protein 3 (Homo sapiens) (UniProt Q9UM47); assay: NOTCH3 binders on small-molecule microarray, primary screen, biochemical, 635/667 nm fluorescence (AID 1096); conditions: NOTCH3 binding, 635 nm fluorescence, higher = more signal
# [20] = small-molecule microarray binders of probe aEGFR, primary screen, biochemical, biotinylated probe, 635/667 nm fluorescence (AID 1097); conditions: higher = more signal;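 note: probe is a biotinylated anti-EGFR antibody binding compounds printed on slides; score combines fluorescence near 667 nm and signal to noise of each spot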
# Chain of Pro-neuregulin-1, membrane-bound isoform (Homo sapiens) (Q02297 whole entry, looked up, the tested form may be a part, canonical isoform): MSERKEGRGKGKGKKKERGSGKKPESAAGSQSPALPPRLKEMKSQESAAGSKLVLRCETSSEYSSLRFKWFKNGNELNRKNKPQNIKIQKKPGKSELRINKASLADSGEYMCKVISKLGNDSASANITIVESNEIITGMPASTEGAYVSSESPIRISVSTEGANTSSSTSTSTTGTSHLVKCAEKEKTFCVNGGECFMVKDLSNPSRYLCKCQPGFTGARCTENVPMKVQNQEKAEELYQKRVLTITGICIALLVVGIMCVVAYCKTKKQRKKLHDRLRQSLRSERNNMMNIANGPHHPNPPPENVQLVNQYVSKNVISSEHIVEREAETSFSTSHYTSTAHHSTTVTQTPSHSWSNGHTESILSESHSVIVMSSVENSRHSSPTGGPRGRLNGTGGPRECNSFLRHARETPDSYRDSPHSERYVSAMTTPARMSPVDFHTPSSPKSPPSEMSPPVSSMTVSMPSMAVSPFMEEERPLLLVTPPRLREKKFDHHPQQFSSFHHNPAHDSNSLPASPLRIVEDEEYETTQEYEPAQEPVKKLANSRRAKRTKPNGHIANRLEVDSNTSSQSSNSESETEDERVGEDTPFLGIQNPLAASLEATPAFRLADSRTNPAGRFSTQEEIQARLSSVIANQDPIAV
# Chain of Neurogenic locus notch homolog protein 2 (Homo sapiens) (Q04721 whole entry, looked up, canonical isoform): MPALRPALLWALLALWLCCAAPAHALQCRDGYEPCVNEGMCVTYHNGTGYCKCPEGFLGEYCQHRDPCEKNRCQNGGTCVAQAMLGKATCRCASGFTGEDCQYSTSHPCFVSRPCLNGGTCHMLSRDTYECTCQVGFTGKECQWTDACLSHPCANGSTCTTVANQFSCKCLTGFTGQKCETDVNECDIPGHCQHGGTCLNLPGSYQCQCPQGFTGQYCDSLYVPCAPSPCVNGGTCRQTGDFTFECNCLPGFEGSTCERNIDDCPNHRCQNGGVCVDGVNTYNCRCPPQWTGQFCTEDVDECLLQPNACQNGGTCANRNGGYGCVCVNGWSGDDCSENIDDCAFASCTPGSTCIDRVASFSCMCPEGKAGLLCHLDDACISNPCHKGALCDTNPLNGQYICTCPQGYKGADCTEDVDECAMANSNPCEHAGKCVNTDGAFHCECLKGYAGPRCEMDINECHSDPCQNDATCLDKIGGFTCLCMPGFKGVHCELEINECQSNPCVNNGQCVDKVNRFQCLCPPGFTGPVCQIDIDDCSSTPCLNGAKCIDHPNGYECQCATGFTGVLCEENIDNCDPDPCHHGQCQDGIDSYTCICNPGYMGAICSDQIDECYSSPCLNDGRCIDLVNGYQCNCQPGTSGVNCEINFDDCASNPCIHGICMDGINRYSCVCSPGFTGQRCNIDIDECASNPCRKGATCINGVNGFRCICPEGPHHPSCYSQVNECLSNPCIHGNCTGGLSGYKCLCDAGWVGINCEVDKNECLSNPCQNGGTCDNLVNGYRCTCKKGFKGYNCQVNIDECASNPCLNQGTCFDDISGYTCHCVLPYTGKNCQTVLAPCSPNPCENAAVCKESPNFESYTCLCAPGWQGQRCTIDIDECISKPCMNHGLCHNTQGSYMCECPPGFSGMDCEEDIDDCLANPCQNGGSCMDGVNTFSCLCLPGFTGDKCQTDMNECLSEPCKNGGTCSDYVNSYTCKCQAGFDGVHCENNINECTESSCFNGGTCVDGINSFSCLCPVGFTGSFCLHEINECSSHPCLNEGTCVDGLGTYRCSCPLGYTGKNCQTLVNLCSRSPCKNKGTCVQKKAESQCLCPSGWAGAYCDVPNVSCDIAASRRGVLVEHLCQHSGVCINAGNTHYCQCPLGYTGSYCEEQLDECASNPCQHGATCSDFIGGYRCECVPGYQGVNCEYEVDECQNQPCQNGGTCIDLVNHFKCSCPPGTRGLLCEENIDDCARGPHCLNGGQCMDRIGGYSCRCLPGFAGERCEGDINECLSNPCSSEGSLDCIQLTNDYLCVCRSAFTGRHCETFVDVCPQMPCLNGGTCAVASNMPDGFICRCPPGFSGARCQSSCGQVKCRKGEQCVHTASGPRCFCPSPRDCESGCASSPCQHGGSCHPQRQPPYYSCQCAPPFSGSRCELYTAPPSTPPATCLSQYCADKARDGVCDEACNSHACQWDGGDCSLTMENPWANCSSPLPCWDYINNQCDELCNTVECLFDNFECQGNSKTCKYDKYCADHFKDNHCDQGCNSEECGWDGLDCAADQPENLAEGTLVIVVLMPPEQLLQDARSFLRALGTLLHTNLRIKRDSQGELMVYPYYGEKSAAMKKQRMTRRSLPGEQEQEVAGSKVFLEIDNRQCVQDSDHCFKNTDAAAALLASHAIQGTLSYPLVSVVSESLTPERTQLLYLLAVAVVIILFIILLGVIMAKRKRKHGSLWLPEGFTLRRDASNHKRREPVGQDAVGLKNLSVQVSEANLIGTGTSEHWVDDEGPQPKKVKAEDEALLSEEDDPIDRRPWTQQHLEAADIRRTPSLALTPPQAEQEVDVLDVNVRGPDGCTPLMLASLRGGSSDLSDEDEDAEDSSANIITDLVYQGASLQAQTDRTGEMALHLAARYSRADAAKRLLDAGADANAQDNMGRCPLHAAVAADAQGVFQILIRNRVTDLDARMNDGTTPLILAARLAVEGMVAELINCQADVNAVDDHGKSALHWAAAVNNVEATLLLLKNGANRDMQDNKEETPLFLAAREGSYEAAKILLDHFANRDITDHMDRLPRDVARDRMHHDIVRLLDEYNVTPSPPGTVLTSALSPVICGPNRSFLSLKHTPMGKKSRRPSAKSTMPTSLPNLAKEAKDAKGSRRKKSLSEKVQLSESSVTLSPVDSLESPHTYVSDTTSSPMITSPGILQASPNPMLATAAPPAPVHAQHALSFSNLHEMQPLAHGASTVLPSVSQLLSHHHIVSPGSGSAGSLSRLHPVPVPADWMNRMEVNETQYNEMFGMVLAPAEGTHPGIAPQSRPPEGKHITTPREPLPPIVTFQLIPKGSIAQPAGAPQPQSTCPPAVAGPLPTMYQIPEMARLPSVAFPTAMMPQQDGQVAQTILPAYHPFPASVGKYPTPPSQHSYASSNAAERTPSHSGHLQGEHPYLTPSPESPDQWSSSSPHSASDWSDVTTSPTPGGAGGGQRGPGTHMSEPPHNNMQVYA
# Chain of Torsin-1A-interacting protein 2 (Homo sapiens) (Q8NFQ8 whole entry, looked up): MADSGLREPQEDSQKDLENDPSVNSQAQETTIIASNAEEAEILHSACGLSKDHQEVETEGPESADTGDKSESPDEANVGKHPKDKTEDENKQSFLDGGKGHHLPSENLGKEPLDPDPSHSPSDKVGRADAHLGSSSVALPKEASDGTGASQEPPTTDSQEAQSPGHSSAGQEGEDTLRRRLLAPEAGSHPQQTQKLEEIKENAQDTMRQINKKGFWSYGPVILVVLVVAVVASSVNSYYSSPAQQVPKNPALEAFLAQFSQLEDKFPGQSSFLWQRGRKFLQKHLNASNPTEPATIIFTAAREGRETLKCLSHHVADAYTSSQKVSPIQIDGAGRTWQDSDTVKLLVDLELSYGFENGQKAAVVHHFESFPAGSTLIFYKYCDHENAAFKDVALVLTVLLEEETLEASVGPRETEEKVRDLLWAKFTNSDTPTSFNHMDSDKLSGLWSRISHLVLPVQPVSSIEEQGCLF
Compound,composite z-score [1],composite z-score [2],composite z-score [3],composite z-score [4],composite z-score [5],composite z-score [6],composite z-score [7],z-score [8],composite z-score [9],composite z-score [10],composite z-score [11],z-score [12],z-score [13],z-score [14],composite z-score [15],z-score [16],composite z-score [17],composite z-score [18],composite z-score [19],composite z-score [20]
[N-]=[N+]=NCc1ccccc1C[C@@]1(C(=O)NCC(O)CO)N=C(c2ccc(OCCCO)cc2)O[C@@H]1c1ccccc1 (stereo not given in full),1.03,0.0102,-0.0459,0.206,0.111,0.768,0.952,-1.26 (inactive),-0.12,-0.132,0.303,-0.213 (inactive),-0.272 (inactive),-0.37 (inactive),3.21,0.627 (inactive),0.202,-0.962,-1.12,0.0061
COC(=O)[C@H](Cc1ccccc1)N[C@H](/C=C/C1CC1)[C@@H](O)Cc1ccccc1,0.128,0.1,-0.202,-0.471,-0.567,-0.0373,-0.626,-1.72 (inactive),-0.474,-0.132,-0.108,-1.56 (inactive),-5.75 (inactive),-0.751 (inactive),-0.316,1.04 (inactive),-0.279,0.195,-0.469,-0.178
CC[C@@H]1C=C(C(=O)O)[C@H](c2cccc3ccccc23)N1S(=O)(=O)c1ccc(C)cc1,-0.0805,-0.26,-0.0162,0.184,0.709,1.94,0.573,-3.41 (inactive),0.279,-0.0645,0.479,-0.118 (inactive),1.49 (inactive),-0.168 (inactive),3,-0.428 (inactive),-0.0537,0.0891,0.814,-0.0356
CCOc1cc(C(O)C2C=CC3C(=O)N(c4ccccc4)C(=O)C3N2Nc2ccc(C(C)C)cc2)ccc1O (stereo not given),0.0696,0.201,-0.0254,0.707,1.52,1.36,1.31,0.698 (inactive),1.17,-0.0237,1.55,0.471 (inactive),-1.28 (inactive),0.597 (inactive),3.42,-1.14 (inactive),0.0261,0.107,1.1,-0.0581
CCN(CC)c1ccc(N2CC=CC34O[C@@H]5C=CCOC(=O)[C@@H]5[C@H]3C(=O)N(CCCCCCO)[C@@H]4C2=O)cc1 (stereo not given in full),0.52,0.19,-0.167,-0.631,-0.489,1.87,1.46,-0.766 (inactive),-0.263,-0.0296,0.933,-0.259 (inactive),-0.53 (inactive),-0.975 (inactive),2.63,2.24 (inactive),-0.192,-0.526,-0.136,-0.0987
[N-]=[N+]=Nc1ccccc1C[C@@]1(C(=O)N2CCCCC2)N=C(c2ccc(OCCCO)cc2)O[C@@H]1c1ccccc1N=[N+]=[N-],1.23,0.436,0.286,0.758,1.6,0.429,1.17,-2.04 (inactive),1.14,-0.121,0.919,-1.16 (inactive),0.123 (inactive),1.18 (inactive),2.45,0.799 (inactive),0.605,0.169,0.884,0.29
O=C1[C@H]2C=C(I)[C@H](C[C@@H]2OCCCCO)[C@@]12CO2,-0.0695,2.01,0.209,-0.484,-0.542,-0.456,0.576,0.988 (inactive),-0.174,0.162,0.9,-1.04 (inactive),-0.983 (inactive),0.0593 (inactive),0.512,-1.09 (inactive),-0.0534,0.573,0.186,-0.165
O=C1NC(=O)C2C1C=CC(C(O)c1ccc(I)cc1)N2Nc1ccccn1 (stereo not given),0.193,0.142,0.0111,-0.0668,0.599,1.71,0.725,0.63 (inactive),-0.0237,-0.0173,0.321,-0.353 (inactive),0.426 (inactive),0.17 (inactive),2.56,-0.956 (inactive),-0.0328,0.143,0.15,-0.0947
COC(=O)[C@@]1(Cc2ccccc2)[C@H]2c3cc(C(=O)N4CCCC4)n(Cc4ccc(O)c(OC)c4)c3C[C@H]2CN1C(=O)c1ccccc1,0.528,-0.162,0.185,0.0854,1.53,1.66,1.39,-0.433 (inactive),1.04,0.651,-0.358,1.21 (inactive),0.943 (inactive),2.06 (inactive),3.43,-0.667 (inactive),0.641,-0.786,0.79,0.249
COc1ccc([Si](C)(C)[C@@H]2[C@@H](CC(=O)N3CCC[C@H]3CO)O[C@]3(C(=O)N(Cc4cccc(I)c4)c4ccccc43)[C@H]2C)cc1,0.07,1.29,-0.137,0.192,1.08,0.916,1.17,-1.06 (inactive),0.453,-0.0994,1.53,-1.23 (inactive),0.0115 (inactive),1.14 (inactive),0.175,0.25 (inactive),0.0678,1.62,1.08,0.0807
CCOC(=O)C[C@H]1[C@H](OC(=O)c2ccc(-c3ccccc3)cc2)[C@@H](NC(=O)c2ccccc2)c2cc(OCCCO)ccc2N1C(=O)c1ccc2ccccc2n1,-0.168,0.732,-0.105,0.311,0.606,0.742,0.507,1.22 (inactive),0.402,-0.0994,0.316,-1.04 (inactive),0.0452 (inactive),0.545 (inactive),1.23,-0.751 (inactive),0.0769,0.0388,0.742,-0.0031
